Laboratory results published in PubChem BioAssay AID2732 (Emory University Molecular Libraries Screening Center, 2010).
The campaign covered roughly 220,000 compounds. About 8,200 (3.7%) were called active.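 How the source made its calls: active means compounds that reduced the stress-induced luciferase reporter signal by more than about 70% of percent inhibition (limit read from the data); inactive means the rest.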 The full list was thinned out, with actives kept by preference.

Assay: blockers of ER-stress CHOP reporter expression – cell-based, unfolded protein response, luciferase reporter, primary screen (AID 2732);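 further: 0% = tunicamycin plus vehicle and 100% = wells without tunicamycin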
Conditions: CHO-K1 CHOP-promoter luciferase, tunicamycin-induced, 15-18 h; at 10 µM; hits give high values

With `Cc1nc(C)c(C(=O)N(c2ccc(C)c(C)c2)C(C(=O)NCc2ccco2)c2ccccc2)s1` (stereo not drawn) as the compound, how does the inhibition read?
Its inhibition is -35.7% (inactive).

For `CC(NCc1ccccc1OC1CCCC1)c1ccccc1` (stereo not drawn), which inhibition is on record?
The inhibition was 11.4% (inactive).

With `O=C(c1ccc(CN2CCOCC2)cc1)N1CCN(c2ccccc2F)CC1` as the compound, how does the inhibition read?
Its inhibition is -5.7% (inactive).

Which inhibition does the source give for `COc1cc(/C=N/NC(=O)c2ccccc2)ccc1OS(=O)(=O)c1ccccc1` here?
The inhibition was -6.49% (inactive).

With `CCNC(=S)N1CCN(c2ncccn2)CC1` as the compound, how does the inhibition read?
The inhibition was 6.67% (inactive).

For `CCc1nnc(NC(=O)c2sc3nc(C)cc(COC)c3c2N)s1`, which inhibition is on record?
The inhibition was -32% (inactive).

Which inhibition does the source give for `Cc1cnc(NC(=O)Cn2cnc3c2c(=O)n(C)c(=O)n3C)s1` here?
Its inhibition is -10.1% (inactive).

For `CC1CCN(C(=O)c2ccc(CSc3ccc(Cl)cc3)cc2)CC1`, which inhibition is on record?
Its inhibition is 80.3% (active).

For `CCCOc1ccc(-c2nc(N)n[nH]2)cc1`, which inhibition is on record?
Its inhibition is 20.8% (inactive).

For `Cc1ccc(-n2c(=O)cc(N3CCN(Cc4ccccc4)CC3)[nH]c2=O)cc1`, which inhibition is on record?
Its inhibition is -31.4% (inactive).

With `CC(=O)c1ccc2c(c1)OCCOCCOc1ccc(C(C)=O)cc1OCCOCCO2` as the compound, how does the inhibition read?
The inhibition was 1.66% (inactive).

Which inhibition does the source give for `COC(=O)c1ccc(S(=O)(=O)N(CCO)Cc2ccccc2)n1C` here?
The inhibition was -4.99% (inactive).

With `N#C/C(=C/c1ccc(-c2ccccc2[N+](=O)[O-])o1)C(=O)NCCN1CCCCC1` as the compound, how does the inhibition read?
The inhibition was 22.9% (inactive).

Which inhibition does the source give for `CCOC(=O)c1sc(=S)n2c1[nH]c(=O)c1ccc(C(=O)OC)cc12` here?
Its inhibition is 90.7% (active).

For `CN(c1ccccc1)S(=O)(=O)c1ccc(Cl)c(C(=O)OCC(N)=O)c1`, which inhibition is on record?
Its inhibition is 7.63% (inactive).

Which inhibition does the source give for `Cc1csc(NC(=S)Nc2cccc(Cl)c2)n1` here?
The inhibition was -212% (inactive).

For `Cc1nc(SCC(=O)c2ccccc2)c([N+](=O)[O-])[nH]1`, which inhibition is on record?
The inhibition was 7.53% (inactive).

Which inhibition does the source give for `O=C(CNS(=O)(=O)c1cccc(C(F)(F)F)c1)Nc1ccccc1F` here?
The inhibition was -2.12% (inactive).

With `COc1cc(C(CCN2CCN(c3ccccc3)CC2)c2c(OC)cc(OC)c3ccc(=O)oc23)cc(OC)c1OC` (stereo not drawn) as the compound, how does the inhibition read?
Its inhibition is -15.7% (inactive).

With `Cc1cccc(N2CCN(Cc3nc(C4CC4)no3)CC2)n1` as the compound, how does the inhibition read?
The inhibition was -7.46% (inactive).

Which inhibition does the source give for `CC(=O)C1=C(C)NC2=C(C(=O)CC(C)(C)C2)C1C` (stereo not drawn) here?
The inhibition was 23.4% (inactive).

For `CCn1c2ccccc2c2cc(CC(N)=O)ccc21`, which inhibition is on record?
Its inhibition is 17.4% (inactive).

With `O=C(Nc1ccc2c(c1)CCC2)c1cccc(S(=O)(=O)N2CCN(c3ccc(F)cc3)CC2)c1` as the compound, how does the inhibition read?
The inhibition was 78.2% (active).

With `CCOC(=O)C1CCCN(C(=O)CN(c2ccc(OC)cc2)S(=O)(=O)c2c(C)noc2C)C1` (stereo not drawn) as the compound, how does the inhibition read?
Its inhibition is 10.8% (inactive).

For `FC(F)(F)c1cc(-c2cccs2)nc(NCc2ccco2)n1`, which inhibition is on record?
Its inhibition is 52.2% (inactive).

Which inhibition does the source give for `C#CCOCCOCCOCCNc1nc(N2CCN(C(=O)[C@H](CCC(=O)O)n3cc(C(N)CO)nn3)CC2)nc(N2CCN(C(=O)[C@H](CCCCN)n3cc(C(N)[C@H](C)CC)nn3)CC2)n1` (stereo partly drawn) here?
Its inhibition is -9.04% (inactive).

Which inhibition does the source give for `COc1ccc([N+](=O)[O-])cc1N(CC(O)CN(CC(C)C)CC(C)C)S(=O)(=O)c1ccc(C)cc1` (stereo not drawn) here?
The inhibition was 9.51% (inactive).

Which inhibition does the source give for `COc1ccc(CCNC(=O)/C(C#N)=C2\N=C(NC(=O)c3cccs3)c3ccccc32)cc1` here?
Its inhibition is 81.3% (active).

With `CCCc1ccc(-c2csc(NC(=O)Cc3cccs3)n2)cc1` as the compound, how does the inhibition read?
Its inhibition is 12.1% (inactive).

With `Cc1cc(NC(=O)CCC2COc3ccccc3O2)no1` (stereo not drawn) as the compound, how does the inhibition read?
Its inhibition is 7.18% (inactive).

With `COc1cccc(-c2cnc(OC(C)(C)C)nc2OC(C)(C)C)c1` as the compound, how does the inhibition read?
Its inhibition is 91.8% (active).

For `O=C(Nc1nnc(SCc2ccc(Cl)cc2Cl)s1)C1COc2ccccc2O1` (stereo not drawn), which inhibition is on record?
The inhibition was 71.3% (active).

With `N#Cc1ccc(Oc2ccc(C(F)(F)F)cc2NC(=O)c2ccc(F)cc2)cc1` as the compound, how does the inhibition read?
Its inhibition is 6.42% (inactive).

Which inhibition does the source give for `CSc1nc(-c2ccco2)nn1C(=O)CCc1ccccc1` here?
Its inhibition is 37.2% (inactive).

For `COc1ccc(-c2csc(Nc3ccccn3)n2)cc1`, which inhibition is on record?
The inhibition was -4.38% (inactive).

For `CCOc1ccccc1C(=O)NCCCn1ccnc1`, which inhibition is on record?
The inhibition was -4.75% (inactive).

Which inhibition does the source give for `Cc1ccc(C(=O)Cn2cc([N+](=O)[O-])nc2C)cc1` here?
The inhibition was 2.6% (inactive).

Which inhibition does the source give for `Cc1cc(C(=O)NCCc2ccc(Cl)cc2)n(-c2ccccc2)n1` here?
The inhibition was 16.9% (inactive).

For `Cc1ccc(SCCC(=O)OCC(=O)Nc2ncc(Cl)cc2Cl)cc1`, which inhibition is on record?
Its inhibition is 82% (active).

Which inhibition does the source give for `CSc1ccc(S(=O)(=O)Nc2cccc(F)c2)cc1` here?
The inhibition was 74.6% (active).

Which inhibition does the source give for `CN(C(=O)CCn1c(=S)oc2ccccc21)C1CCCCC1` here?
The inhibition was 4.79% (inactive).

With `CCOc1ccc(N=C2NC(=O)S/C2=C\c2ccc(O)cc2)cc1` as the compound, how does the inhibition read?
The inhibition was 64.1% (inactive).

For `Cc1ccc(OCC(=O)Nc2ccc(-c3nc4ncccc4o3)cc2)cc1`, which inhibition is on record?
Its inhibition is -4.24% (inactive).

For `CCCSc1ncccc1C(=O)O`, which inhibition is on record?
Its inhibition is -2.65% (inactive).

For `O=C(Cc1nc2ccccc2[nH]c1=O)c1ccc(Cl)cc1`, which inhibition is on record?
The inhibition was -13.2% (inactive).

With `Cc1ccc(-c2c[n+](=O)c3c(n2[O-])CCC3)cc1` as the compound, how does the inhibition read?
Its inhibition is 17.5% (inactive).

For `Cn1cnc([N+](=O)[O-])c1Sc1n[nH]c(N)n1`, which inhibition is on record?
The inhibition was -10.3% (inactive).

For `Oc1cccc(C2c3[nH]c4ccccc4c3CCN2Cc2cnn(-c3ccccc3)c2)c1` (stereo not drawn), which inhibition is on record?
The inhibition was 106% (active).
